Assay results reported in paper PMC12136788.
In all, about 5,800 sequences were measured (“enrichment r”: median about 0.68, highest 2% from about 11 on). The entries come from a sample that favours the highest values as a whole.

T1: UNK ZnF1-6 (called full-length) (human, UniProt Q9C0B0 30-357)
T1 sequence: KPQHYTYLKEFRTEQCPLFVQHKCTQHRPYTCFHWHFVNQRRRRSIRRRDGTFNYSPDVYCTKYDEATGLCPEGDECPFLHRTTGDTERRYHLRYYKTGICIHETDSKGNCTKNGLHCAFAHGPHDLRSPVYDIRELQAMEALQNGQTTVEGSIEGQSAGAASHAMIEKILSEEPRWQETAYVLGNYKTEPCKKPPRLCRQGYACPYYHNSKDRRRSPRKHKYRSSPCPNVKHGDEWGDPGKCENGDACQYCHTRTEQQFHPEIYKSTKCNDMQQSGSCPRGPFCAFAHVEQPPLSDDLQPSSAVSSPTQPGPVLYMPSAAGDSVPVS

B1: ENSG00000198589:be:win_7901|CDS|ENSG00000198589|bound_else_gene|NA|bound_elsewhere_windowed (ssRNA)
RNA: GGGAGUUCUACAGUCCGACGAUCCUCGUUCUGAGUCAUAUAUUGGGGGAAAUUGCUACAUUCUCUCAGGGUCACGUGAUGCAACUCUUUUGCUGUGGUAUUGGAAUGGAAAAUGCAGUGGGAUUGGAGAUAACCCAGGCAGUGCAACAGAGGAUUGAGCAUCA
B2: chr13:106491723:106491923:-|3pUTR|ENSG00000125266|msi1|total|mutant (ssRNA)
RNA: GGGAGUUCUACAGUCCGACGAUCCAGACUCAGCUGCUAUACUUAUCACAUUUUAUUAAACACAGGGAAAGCAUUCCGGAGAACCGCAGAGAGCCAAAUCUGACCUAAAAGUUGAAAAGCCAAAGGUCAAACAGGCUGUAAUUCCAACAGAGGAUUGAGCAUCA
B3: chr1:178849534:178851128:-|three_prime_utr|ENSG00000116194|control|control|control (ssRNA)
RNA: GGGAGUUCUACAGUCCGACGAUCCUACACAGAAAGUUUUUAAAAUGAAUUUUACCGUAACUAUAAAAGGGAACCUAUAAAUGUAGUUUCAUCUGUCGUCAAUUACUGCAGAAAAUUAUGUGUAUCCACAACCUAGUUAUUUUACAACAGAGGAUUGAGCAUCA
B4: chr11:119045269:119045370:-|3pUTR|ENSG00000149428|msi1|FALSE|unique (ssRNA)
RNA: GGGAGUUCUACAGUCCGACGAUCUGUGGUUAAAAAUGGAAACUGUUCUCCUCCCCAGCCCCACUCCCUGUUCCCUACCCAUAUAGGCCCUAAAUUUGGGAAAAAUCACUAUUAAUUUCUGAAUCCUUUGCCUGUGGGUAGGAACAACAGAGGAUUGAGCAUCA
B5: chr14:53039561:53039662:-|3pUTR|ENSG00000100523|unk|total|mutant (ssRNA)
RNA: GGGAGUUCUACAGUCCGACGAUCUCAAACUAUAUUUUUGUUACAGCAAACUACAUUCCAUUUGCCUUUAAAUGCUUGCAUUUCCGUUAUUGUACUGGCUACCUGUUUUUGUCUGCCCAGCAUCCUGUUUCCCCUCCUUUUGGACAACAGAGGAUUGAGCAUCA
B6: chr2:5695263:5695412:+|3pUTR|ENSG00000176887|msi1_unk|FALSE|overlapping (ssRNA)
RNA: GGGAGUUCUACAGUCCGACGAUCUGGUGAUAUAGACCUCAGAGCUGUUAUCUUAGUUUAAAGAUUGUAUAUGUACUGUACUAUAGUAGGACUUUAUGUAUCUCAUACGCUGUGAUGUGGAUGGGGCCCCAGAUGGAAGGUUUGCAACAGAGGAUUGAGCAUCA
B7: chr1:162523450:162523604:+|3pUTR|ENSG00000152332|msi1|FALSE|unique (ssRNA)
RNA: GGGAGUUCUACAGUCCGACGAUCAGACUAAGUUGUGCCAGAUGUAAAUCAACCCCUCUUUUAGUUUACUUUAGACUUUGUAUUAGCUCAUCUUUUUUGUAGUAAAUCUAUAGUUUUAAGGUUUCUCAAGAUGUGGCUCUACCUCAACAGAGGAUUGAGCAUCA
B8: chr15:52550141:52550321:-|3pUTR|ENSG00000128989|msi1|FALSE|unique (ssRNA)
RNA: GGGAGUUCUACAGUCCGACGAUCAGAUGUCACUUUAGUAAAAUACCAAUUUAGUUUUACUUGUGGCUUAUCUAGUUAGAACUUAGCAGACUUUACUGGGACAAGUUUACUGCUCUUGUAGGAGCUCCUCUCACAAGUAGUUGUCAACAGAGGAUUGAGCAUCA
B9: chr10:17315694:17315795:-|3pUTR|ENSG00000148488|unk|FALSE|unique (ssRNA)
RNA: GGGAGUUCUACAGUCCGACGAUCCUUCUUCCUCCCUGUCCAUCCCACCCUCGUCCCCAGAAAAUUCCUAAUCUGUUUUUCUAUAGACAUUUACAUUUUUACACUAUAGACUGUUUACAUUUUUUAGAAUUUUAUAUAAAUGGACAACAGAGGAUUGAGCAUCA
B10: chr3:89481969:89482070:+|3pUTR|ENSG00000044524|msi1|FALSE|unique (ssRNA)
RNA: GGGAGUUCUACAGUCCGACGAUCAUAUGUGUUUACUUUAAACUUGUCUUUUCAAAAUAUUACUCAGUUUAUGUUGUACAAUGUAGAUGGCCUCUUACUAAUGUAAAAUGAUUUGUAGUGGAAACAUUUAUAUUUUUAUAAUAACAACAGAGGAUUGAGCAUCA
B11: chr1:9729969:9730061:-|3pUTR|ENSG00000171603|msi1_unk|FALSE|overlapping (ssRNA)
RNA: GGGAGUUCUACAGUCCGACGAUCGUUUUUAUUUUUUCCAAACUAGUGCAUGUAUAAAUAAUGGCAGGAUGGGGGGUACUGUGUAGAUGAUUAACUGACUUUUUAAUAUUUUGUAAAUAAAUCGGAUUCCUUGUGUCCUUUGUGCAACAGAGGAUUGAGCAUCA
B12: chr1:93361585:93361687:+|3pUTR|ENSG00000117505|unk|FALSE|unique (ssRNA)
RNA: GGGAGUUCUACAGUCCGACGAUCUUUAACUUGUAGUUAUAGUUUACUUAUUGUUUUUAGAAUUACUUUUACAUUUUCCCAACUAGAUGGCCUAGAGUCCAACAUUACCUUUUGAGAUGACAUUAUUGUCUCCAUAAUUGAGUGCAACAGAGGAUUGAGCAUCA

The binders below were run against T1, UNK ZnF1-6 (called full-length) (assay: nsRBNS (natural sequence RNA bind-n-seq); RBNS binding buffer (assumed for nsRBNS): 25 mM Tris pH 7.5, 150 mM KCl, 3 mM MgCl2, 0.01% Triton X-100, 500 ug/ml BSA, 20 U/ml SUPERase-In, 4 C; UNK is unkempt and MSI1 is Musashi-1; names of the RNAs are library labels; protein concentration not given here; high values mean tight binding).

Row | Binder | binding signal [enrichment R]
1 | B1 | 0.728
2 | B2 | 1.05
3 | B3 | 2.6
4 | B4 | 0.528
5 | B5 | 0.468
6 | B6 | 1.36
7 | B7 | 58.2
8 | B8 | 2.25
9 | B9 | 25.2
10 | B10 | 1.68
11 | B11 | 22
12 | B12 | 152
